9 compounds from PubChem BioAssay (NCATS) can be followed below.

Results filed as inconclusive are left out. The source made the active and inactive calls. Unless noted, the call rests on the fitted dose curve; in most records, active means well fitted curve in the direction sought with a large enough effect; inconclusive means small, poorly fitted or top-dose-only effect, or another doubt; inactive means no such curve, though single readings can be large; an effect the other way counts as inactive or inconclusive.

Experiment [1] in a line: P-glycoprotein substrates identified in KB-8-5-11 adenocarcinoma cell line, qHTS therapeutic library screen (AID 1346987). Further: nearly all actives have a fitted effect of over 65% in size. Further: potency means the concentration at half of the fitted maximal effect. In short, it runs like this: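 KB-8-5-11: colchicine-selected sub-line of KB-3-1 over-expressing P-gp; assay medium lacked colchicine. 72 h drug exposure at 37 degree C, CellTiter-Glo.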
On the technique in general: In qHTS, concentration-response curves come from the screen itself.

In experiment [2] the test system is Zika virus NS2B-NS3 protease (unlinked complex). Description: Primary screen GU Rhodamine qHTS for Zika virus inhibitors: Unlinked NS2B-NS3 protease assay (AID 1347159). Further: on the % scale 0 is the no-effect control and ±100 the full control effect; nearly all actives have a fitted effect of over 60% in size. In short, it runs like this: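 Noncovalent NS2B hydrophilic domain/NS3 protease complex (25 nM final) in 10 mM Tris-HCl pH 8.0, 0.01% Tween 20, preincubated 15 min with compounds (up to 114 microM), then 1.5 microM Rhodamine110 substrate. Fluorescence change over 15 min fitted to 4-parameter Hill.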

Experiment [3] in a line: Primary qHTS for inhibitors of nuclear receptor binding SET domain protein 2 (NSD2) in an isogenic RCH-ACV NSD2 p.E1099K mutant (9B) (AID 1645876). Further: nearly all actives have a fitted effect of over 70% in size. Further: potency means the concentration at half of the fitted maximal effect.
Experiment [4] can be described thus: Primary qHTS for inhibitors of nuclear receptor binding SET domain protein 2 (NSD2) in an RCH-ACV wild type WT cells (2C) (AID 1645877). Further: nearly all actives have a fitted effect of over 70% in size. Further: potency means the concentration at half of the fitted maximal effect.
Experiment [5] deals with Catechol O-methyltransferase (Homo sapiens) (UniProt P21964). Description: Confirmatory Screen for Target Class Profiling of Small Molecule Inhibitors of Methyltransferases (AID 1745852). On activity change, negative = inhibition: on the % scale 0 is the no-effect control and ±100 the full control effect. The following applies: MTase-Glo luminescence, SAH detection, recombinant enzyme; measured here: COMT max response; stronger effect = lower value.
Experiment [6] deals with Guanidinoacetate N-methyltransferase (Homo sapiens) (UniProt Q14353). Described as above. The following applies: activity change, negative = inhibition: at 57.3 µM (top of the series) unless noted.
Experiment [7] addresses Nicotinamide N-methyltransferase (Homo sapiens) (UniProt P40261). The description is as above. To be noted: MTase-Glo luminescence, SAH detection, recombinant enzyme; measured here: NNMT max response; stronger effect = lower value.
In experiment [8] the target is Phenylethanolamine N-methyltransferase (Homo sapiens) (UniProt P11086). The description is as above. The following applies: MTase-Glo luminescence, SAH detection, recombinant enzyme; measured here: PNMT max response; stronger effect = lower value.
Experiment [9] relates to CRL-7250. Description: Cytotoxic Profiling of Annotated Libraries Using Quantitative High-Throughput Screening (AID 1296008). Further: nearly all actives have a fitted effect of over 60% in size. Further: potency means the concentration at half of the fitted maximal effect. On max response: on the % scale 0 is the no-effect control and ±100 the full control effect. To be noted: Five cell lines viability, CellTiter-Glo ATP luminescence, 48-72 h; max response: stronger effect = lower value. In short, it runs like this:
(§1)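 Cells exposed to compounds for 48 or 72 hr at 37 degrees Celsius. Viability read as ATP-coupled luminescence with CellTiter-Glo after 10 min at room temperature.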
Background: Cellular ATP, detected with luciferase, serves as a proxy for viable cell number.

Experiment [10] relates to HACAT. Description: qHTS assay to identify novel small-molecules to repurpose for Merkel cell carcinoma treatment (AID 1296009). Further: nearly all actives have a fitted effect of over 60% in size. The following applies: MCC and control cell lines, CellTiter-Glo viability, 72 h; at 44.8 µM (top of the series) unless noted. The procedure, abridged: (§2)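 Cells were incubated with compound for 72 hr at 37 degree celsius before CellTiter-Glo addition. Luminescence was normalized with no-cell wells as full cytotoxicity and DMSO as baseline.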

The subject of experiment [11] is HeLa. Description: Primary qHTS to identify gynecologic anti-cancer compounds using libraries of approved drugs and bioactive compounds (AID 1345084). Further: nearly all actives have a fitted effect of over 55% in size. Further: potency means the concentration at half of the fitted maximal effect. The following applies: Gynecologic cancer cell panel viability, ATPlite luminescence, 48 h; series mostly up to 57.5 µM. In short, it runs like this: (§3)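 Cells, 1,000 per well, plated 16 h, then exposed 48 h at 37 C to compounds. Viability by ATPlite luminescence after 15 min at room temperature.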

In experiment [12] the target is Cytochrome P450 2D6 (Homo sapiens) (UniProt P10635). Description: Cytochrome P450 family 2 subfamily D member 6 (CYP2D6) small molecule antagonists: luciferase biochemical (cell-free) qHTS assay (AID 1645840; active means well fitted curve in the direction sought with a large enough effect in the repeat runs; an effect the other way counts as inactive or inconclusive; further: nearly all actives have a fitted effect of over 55% in size; further: potency means the concentration at half of the fitted maximal effect; on activity change, negative = inhibition: on the % scale 0 is the no-effect control and ±100 the full control effect). The procedure, abridged:
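P450-Glo luminescent screen: recombinant CYP2D6 enzyme–proluciferin substrate mix preincubated with compound 10 min at room temperature, then NADPH regeneration added for 1 h at room temperature. Detection reagent added for 20 min; luciferin light read as relative luminescence units.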

The subject of experiment [13] is SKOV3. Description: Primary qHTS to identify gynecologic anti-cancer compounds using libraries of approved drugs and bioactive compounds (AID 1345084). Further: nearly all actives have a fitted effect of over 55% in size. Further: potency means the concentration at half of the fitted maximal effect. To be noted: Gynecologic cancer cell panel viability, ATPlite luminescence, 48 h; series mostly up to 57.5 µM. The procedure, abridged:
as §3

Experiment [14] concerns the target Cytochrome P450 2C9 (Homo sapiens) (UniProt P11712). Description: Cytochrome P450 family 2 subfamily C member 9 (CYP2C9) small molecule antagonists: luciferase biochemical (cell-free) qHTS assay (AID 1645842; active means well fitted curve in the direction sought with a large enough effect in the repeat runs; an effect the other way counts as inactive or inconclusive; further: potency means the concentration at half of the fitted maximal effect; nearly all actives have a fitted effect of over 55% in size). The procedure, abridged:
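Luminescence, after 20 min with luciferin detection reagent, reflected CYP2C9 turnover during a 1 h NADPH-driven reaction at 37C. Enzyme-substrate mix contained 0.4% bovine serum albumin and was preincubated with compound 10 min at room temperature.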

For experiment [15], the system named is CRL-7250. Description: qHTS assay to identify novel small-molecules to repurpose for Merkel cell carcinoma treatment (AID 1296009). Further: nearly all actives have a fitted effect of over 60% in size. The following applies: MCC and control cell lines, CellTiter-Glo viability, 72 h; series mostly up to 92 µM. In short, it runs like this: as §2
Experiment [16] has as its system HEK293. Description: Cytotoxic Profiling of Annotated Libraries Using Quantitative High-Throughput Screening (AID 1296008). Further: nearly all actives have a fitted effect of over 60% in size. Further: potency means the concentration at half of the fitted maximal effect. On max response: on the % scale 0 is the no-effect control and ±100 the full control effect. To be noted: Five cell lines viability, CellTiter-Glo ATP luminescence, 48-72 h; max response: stronger effect = lower value. In short, it runs like this: as §1
The subject of experiment [17] is KB-3-1. The description is as above. To be noted: Five cell lines viability, CellTiter-Glo ATP luminescence, 48-72 h; max response: stronger effect = lower value. In short, it runs like this: as §1

Sequence of Cytochrome P450 2D6 (Homo sapiens) (P10635 whole entry, looked up): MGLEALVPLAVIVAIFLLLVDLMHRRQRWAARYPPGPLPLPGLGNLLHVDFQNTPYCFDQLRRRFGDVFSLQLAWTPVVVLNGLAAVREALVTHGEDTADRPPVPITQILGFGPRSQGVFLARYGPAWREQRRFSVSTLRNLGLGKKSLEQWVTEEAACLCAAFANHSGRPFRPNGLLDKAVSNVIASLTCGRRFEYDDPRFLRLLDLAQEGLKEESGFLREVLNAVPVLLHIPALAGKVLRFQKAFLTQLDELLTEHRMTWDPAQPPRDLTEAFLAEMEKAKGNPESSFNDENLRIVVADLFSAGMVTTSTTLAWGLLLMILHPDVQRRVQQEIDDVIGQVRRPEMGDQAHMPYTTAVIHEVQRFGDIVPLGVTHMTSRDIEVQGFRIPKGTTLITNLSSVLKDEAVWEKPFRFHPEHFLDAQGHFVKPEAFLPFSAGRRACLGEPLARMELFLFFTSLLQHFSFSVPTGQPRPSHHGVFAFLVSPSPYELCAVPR
Sequence of Cytochrome P450 2C9 (Homo sapiens) (P11712 whole entry, looked up): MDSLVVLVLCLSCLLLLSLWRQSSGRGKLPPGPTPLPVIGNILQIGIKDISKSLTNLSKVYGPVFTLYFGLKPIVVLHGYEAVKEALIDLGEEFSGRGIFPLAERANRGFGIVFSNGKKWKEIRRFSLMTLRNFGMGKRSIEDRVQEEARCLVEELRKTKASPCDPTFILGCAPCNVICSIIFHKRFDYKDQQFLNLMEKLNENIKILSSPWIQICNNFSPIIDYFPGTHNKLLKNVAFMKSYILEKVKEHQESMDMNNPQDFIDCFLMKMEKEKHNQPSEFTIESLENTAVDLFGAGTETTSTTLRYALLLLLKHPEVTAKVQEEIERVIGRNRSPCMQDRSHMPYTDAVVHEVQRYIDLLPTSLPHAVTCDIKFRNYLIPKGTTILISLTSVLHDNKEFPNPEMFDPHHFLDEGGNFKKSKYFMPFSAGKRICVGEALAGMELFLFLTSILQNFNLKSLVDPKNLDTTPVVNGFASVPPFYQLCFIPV
Sequence of Nicotinamide N-methyltransferase (Homo sapiens) (P40261 whole entry, looked up): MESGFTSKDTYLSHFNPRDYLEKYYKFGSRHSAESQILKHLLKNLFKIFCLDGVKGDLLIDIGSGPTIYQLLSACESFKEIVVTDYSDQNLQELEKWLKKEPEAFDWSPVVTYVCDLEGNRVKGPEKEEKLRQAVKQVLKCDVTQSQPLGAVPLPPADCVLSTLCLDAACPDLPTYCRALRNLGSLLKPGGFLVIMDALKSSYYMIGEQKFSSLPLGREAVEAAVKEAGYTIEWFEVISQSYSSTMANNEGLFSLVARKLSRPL
Sequence of Catechol O-methyltransferase (Homo sapiens) (P21964 whole entry, looked up): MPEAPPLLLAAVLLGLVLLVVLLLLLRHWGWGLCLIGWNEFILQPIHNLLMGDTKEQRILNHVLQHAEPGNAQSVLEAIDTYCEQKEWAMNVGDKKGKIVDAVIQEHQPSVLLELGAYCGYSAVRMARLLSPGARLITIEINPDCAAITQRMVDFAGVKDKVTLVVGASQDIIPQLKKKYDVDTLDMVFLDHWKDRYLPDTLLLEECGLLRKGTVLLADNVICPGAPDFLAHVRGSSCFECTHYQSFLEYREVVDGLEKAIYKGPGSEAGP
Sequence of Phenylethanolamine N-methyltransferase (Homo sapiens) (P11086 whole entry, looked up): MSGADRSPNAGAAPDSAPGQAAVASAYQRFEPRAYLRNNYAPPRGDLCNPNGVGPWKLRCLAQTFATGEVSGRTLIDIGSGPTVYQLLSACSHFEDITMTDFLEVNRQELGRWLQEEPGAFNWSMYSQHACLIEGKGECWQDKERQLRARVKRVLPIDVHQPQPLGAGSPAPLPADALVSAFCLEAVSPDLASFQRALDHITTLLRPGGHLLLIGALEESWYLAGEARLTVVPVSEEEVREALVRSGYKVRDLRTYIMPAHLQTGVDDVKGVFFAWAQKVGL

`Clc1ccc([C@]23CNC[C@H]2C3)cc1Cl`: the Potency entry in [1], in [2], in experiment [3], in [4] and in experiment [11] was “inactive” in each case. The activity was -0.0723% in experiment [5], -7.01% in experiment [7] and -90.8% in experiment [8]. Moreover, the activity change, negative = inhibition in experiment [6] worked out at 2.99%. In experiment [9], the max response was -9.42% (inactive). Further, the outcome in experiment [10] was “inactive”.

Take `C=C1C(=O)OC2/C=C(\COO)CC/C=C(\COC(C)=O)CC(OC(=O)C(C)CC)C12` (stereo not drawn): the Potency entry in [2] and in [11] was “inactive” in each case. Moreover, the Potency in [3] was 6.32 µM (active); in experiment [4], 3.55 µM (active); in experiment [9], 7.96 µM (active). Besides, the outcome in experiment [10] was “inactive [at 17.4 µM]”.

Turning to `CN1C(=O)C(Cc2ccc3ccccc3c2)N=C(c2ccc(O)cc2)c2cc(Cl)ccc21` (stereo not drawn), the Potency result in [2], in experiment [11] and in [13] was “inactive” in each case. Also, in experiment [12], the Potency was 10.7 µM (active). Moreover, the max response in [9] was -21.8% (inactive). Moreover, the outcome in experiment [10] is “inactive”.

For the compound `C[C@@H](CN1CCC2(CC1)C(=O)NCN2c1cccc(F)c1)NC(=O)c1ccc(Br)cc1`, the Potency entry in experiment [2], in experiment [15] and in [11] was “inactive” in each case. Also, the Potency in experiment [12] was 4.77 µM (active); in [14], 9.52 µM (active); in [3], 11.5 µM (active). The outcome in experiment [9] is “inactive”.

As for `COC1CC(OC2CCC3(C=O)C(CCC4C3CCC3(C)C(C5=CC(=O)OC5)CCC43O)C2)OC(C)C1O` (stereo not drawn), the Potency in [1] was 0.178 µM (active); in experiment [3], 0.0796 µM (active); in experiment [4] it was 0.126 µM (active); in experiment [16], 0.112 µM (active); in experiment [17], 0.252 µM (active); in experiment [11] it was 0.224 µM (active). In experiment [13], the Potency is 0.199 µM (active).

Turning to `CCCCCn1cc(C(=O)c2cccc3ccccc23)c2ccccc21`, the Potency entry in experiment [1], in experiment [2], in experiment [12], in [3], in experiment [11] and in experiment [13] was “inactive” each time. Also, the values for the Potency in experiment [14] and in [9] were 1.51 µM (active) and 18.4 µM (active), respectively.

For the compound `O=C1CN=C(c2cccc(Br)c2)c2oc3ccccc3c2N1`, the Potency result in experiment [12] and in experiment [15] was “inactive” each time. Also, the Potency is 10.7 µM (active) in experiment [14], 9.16 µM (active) in experiment [3] and 6.49 µM (active) in experiment [4]. Besides, in experiment [9], the outcome is “inactive”.

Take `Cc1ccc(Cn2nc(C(=O)N[C@@H]3C(C)(C)[C@@H]4CC[C@@]3(C)C4)cc2-c2ccc(Cl)c(C)c2)cc1`: the Potency entry in experiment [1], in experiment [2], in [12], in [3], in experiment [4] and in experiment [13] was “inactive” throughout. Moreover, the Potency in experiment [14] was 2.68 µM (active). Moreover, the max response in experiment [9] was 0.138% (inactive).

Turning to `CC[C@@H]1/C=C/C=C/C[C@H](C)C(O)[C@](C)(O)C(=O)[C@H](C)C(O)[C@H](C)C(=O)[C@H](C)[C@@H](O)[C@H](C)/C=C/C(=O)O[C@H]2[C@@H](C)[C@@H](CC1)O[C@]1(O[C@H](C[C@H](C)O)[C@H](C)CC1=O)[C@@H]2C` (stereo partly drawn), the Potency was 0.123 µM (active) in [3], 0.138 µM (active) in [4], 0.0174 µM (active) in [16] and 0.0491 µM (active) in experiment [17].
